Compounds without any hit were thinned out: in the full panel of roughly 83,000, 20% have a hit.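 Assay: single dose, 48 h. Readout: percent growth (0 = no net growth; negative = cell death). Active: <10.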 Calls of active or inactive are those of the source.
Tested on: CCRF-CEM leukemia
Assay: NCI-60 one-dose screen, 48 h (100 = growth as untreated, 0 = no growth, -100 = all killed)
Conditions: 10 µM unless noted

**Q.** With COc1ccc(-c2cc(-c3cc4ccccc4oc3=O)n(-c3ccccc3)n2)cc1 as the molecule, how does the growth read?
**A.** 94.5% (inactive)

**Q.** How did the growth turn out when CC(C)N(C(=S)SSC(=S)N(C(C)C)C(C)C)C(C)C was run?
**A.** 87.5% (inactive)

**Q.** Which growth does the source give for CCOC(OCC)c1cnc2nc(NC(C)=O)[nH]c(=O)c2n1 here?
**A.** 107% (inactive)

**Q.** COc1ccc(/C=C/c2nc(NCCCN(C)C)c3ccccc3n2)cc1 was tested. Which growth did it give?
**A.** -44.9% (active)

**Q.** How did the growth turn out when CCCCCCCCN=C(NCCCCCCCC)SCc1cccc2ccccc12 was run?
**A.** -2.17% (active)

**Q.** For COc1ccc2nc(-c3ccc(-c4noc(-c5ccc(Cl)cc5)n4)cc3)[nH]c2c1, which growth is on record?
**A.** 57% (inactive)

**Q.** How did the growth turn out when CC(C)CCSc1nc(Nc2ccccc2)c(C#N)c(-c2ccc(F)cc2)n1 was run?
**A.** 49.3% (inactive)

**Q.** How did the growth turn out when C#CCO[C@H]1CC[C@H](OCC#C)[C@@H]2[C@H]1[C@H]1C[C@@H]3[C@@]4(C)CCC[C@@](C)(C(=O)OC)[C@@H]4CC[C@@]23C=C1C(C)C was run?
**A.** -52.9% (active)

**Q.** With O=C(CCCN1CCC(O)(c2ccc(Br)cc2)CC1)c1ccc(F)cc1 as the molecule, how does the growth read?
**A.** 63.8% (inactive)

**Q.** For CCN1C(=O)N(CC)C2C1N=C(SC)N2/N=C/C=C/c1ccccc1OC (stereo not given), which growth is on record?
**A.** 12.5% (inactive)

**Q.** C/C(=N\Nc1ccc([N+](=O)[O-])cn1)c1ccc(N)cc1 was tested. Which growth did it give?
**A.** 96.3% (inactive)

**Q.** COc1ccc(CNc2c3ccccc3nc3ccccc23)cc1F was tested. Which growth did it give?
**A.** 29.6% (inactive)

**Q.** Which growth does the source give for CCOC(=O)C1C(=O)C=C(c2ccccc2)CC1c1sc(N(C)Cc2ccccc2)nc1Cl (stereo not given) here?
**A.** 84% (inactive)

Tested on: MOLT-4 leukemia
Assay: as above
Conditions: 10 µM unless noted

**Q.** For CCS(=O)(=O)Nc1cccc(Nc2c3cccc(C)c3nc3c(C)cccc23)c1OC, which growth is on record?
**A.** -12.8% (active)

**Q.** Cc1nn(-c2ccccc2)c2nc3c(nc12)C1=NCCN1C(c1ccc(Cl)cc1)N3 (stereo not given) was tested. Which growth did it give?
**A.** 47.3% (inactive)

**Q.** For O=C(Nc1cccc(C2=NCCN2)c1)c1ccc(N=Nc2ccc(C(=O)Nc3cccc(C4=NCCN4)c3)cc2)cc1, which growth is on record?
**A.** 80.9% (inactive)

**Q.** For COC(=O)[C@@H](Cc1c[nH]c2ccccc12)NC(=O)/C=C/c1ccccc1, which growth is on record?
**A.** 24.1% (inactive)

**Q.** With CCOC(=O)C(CCCCC(NC(C)=O)(C(=O)OCC)C(=O)OCC)(NC(C)=O)C(=O)OCC as the molecule, how does the growth read?
**A.** 109% (inactive)

**Q.** For CC(C)N(C(=S)SSC(=S)N(C(C)C)C(C)C)C(C)C, which growth is on record?
**A.** 105% (inactive)

**Q.** How did the growth turn out when CCOC(OCC)c1cnc2nc(NC(C)=O)[nH]c(=O)c2n1 was run?
**A.** 103% (inactive)

**Q.** CC(C)(C)c1cc(C[P+](c2ccccc2)(c2ccccc2)c2ccccc2)cc(C(C)(C)C)c1O was tested. Which growth did it give?
**A.** -7.18% (active)

**Q.** N#Cc1ccc(-c2ccc(-c3cccs3)o2)cc1F was tested. Which growth did it give?
**A.** 66.3% (inactive)

**Q.** CCN(C(=O)CCl)C(C)(C)C(SSSC(c1ccc(Cl)cc1)C(C)(C)N(CC)C(=O)CCl)c1ccc(Cl)cc1 (stereo not given) was tested. Which growth did it give?
**A.** 36.9% (inactive)

**Q.** With N=C(N)c1ccc(-c2ccc(-c3ccco3)o2)cc1F as the molecule, how does the growth read?
**A.** 0.311% (active)

**Q.** With COc1ccc(/C=C/c2nc(NCCCN(C)C)c3ccccc3n2)cc1 as the molecule, how does the growth read?
**A.** -46% (active)

**Q.** Which growth does the source give for COc1cc2c(cc1OC)-c1cc(OC)c(OC)cc1C(CN(C)C)C2 (stereo not given) here?
**A.** 103% [100 µM] (inactive)

**Q.** How did the growth turn out when CCCCCCCCN=C(NCCCCCCCC)SCc1cccc2ccccc12 was run?
**A.** -11% (active)

**Q.** With N=C(N)c1ccc(-c2ccc(-c3cccs3)s2)cc1F as the molecule, how does the growth read?
**A.** -55.5% (active)

**Q.** With COc1ccc2nc(-c3ccc(-c4noc(-c5ccc(Cl)cc5)n4)cc3)[nH]c2c1 as the molecule, how does the growth read?
**A.** 79% (inactive)

**Q.** How did the growth turn out when Cc1cccc2nc3ccccc3c(Nc3ccc(NS(C)(=O)=O)cc3)c12 was run?
**A.** -0.487% (active)

**Q.** With CC(C)CCSc1nc(Nc2ccccc2)c(C#N)c(-c2ccc(F)cc2)n1 as the molecule, how does the growth read?
**A.** 51.5% (inactive)

**Q.** How did the growth turn out when COc1cc(OC)cc(-c2ccc(-c3ccc(C(=N)N)s3)s2)c1 was run?
**A.** -71.2% (active)

**Q.** For COc1ccc(-c2ccc(-c3ccc(C(=N)N)s3)s2)cc1, which growth is on record?
**A.** -56.2% (active)

**Q.** For C#CCO[C@H]1CC[C@H](OCC#C)[C@@H]2[C@H]1[C@H]1C[C@@H]3[C@@]4(C)CCC[C@@](C)(C(=O)OC)[C@@H]4CC[C@@]23C=C1C(C)C, which growth is on record?
**A.** 56.2% (inactive)

**Q.** How did the growth turn out when COC(=O)[C@H](Cc1cn(C)cn1)NC(=O)[C@H](CC(C)C)NC(=O)Nc1cc(C(F)(F)F)cc(C(F)(F)F)c1 was run?
**A.** -57.2% [100 µM] (active)

**Q.** O=C1CCCN1C1CCN2CCCc3cccc1c32 (stereo not given) was tested. Which growth did it give?
**A.** 78.9% (inactive)

**Q.** O=C(CCCN1CCC(O)(c2ccc(Br)cc2)CC1)c1ccc(F)cc1 was tested. Which growth did it give?
**A.** 60.3% (inactive)

**Q.** With COc1ccc(/C=N/NC(N)=S)c(OC)n1 as the molecule, how does the growth read?
**A.** 90.8% (inactive)

**Q.** How did the growth turn out when CCN1C(=O)N(CC)C2C1N=C(SC)N2/N=C/C=C/c1ccccc1OC (stereo not given) was run?
**A.** 14.7% (inactive)

**Q.** How did the growth turn out when C/C(=N\Nc1ccc([N+](=O)[O-])cn1)c1ccc(N)cc1 was run?
**A.** -11.7% (active)

**Q.** For N/C(=N\O)c1ncc(-c2ccc(C(F)(F)F)cc2)c(NC2CCCCCC2)n1, which growth is on record?
**A.** -61.3% [100 µM] (active)

**Q.** O=[N+]([O-])c1ccc(Sc2nc(Cl)nc(NC3CCCC3)n2)cc1 was tested. Which growth did it give?
**A.** -30.1% [100 µM] (active)

**Q.** Which growth does the source give for Cc1cc2nc(CN)[nH]c2cc1C here?
**A.** 102% (inactive)

**Q.** How did the growth turn out when ClC1=NC(Cl)C(Cl)=N/C1=N\c1ncn[nH]1 (stereo not given) was run?
**A.** -52.2% (active)

**Q.** Which growth does the source give for COc1ccc(CNc2c3ccccc3nc3ccccc23)cc1F here?
**A.** 8.92% (active)

**Q.** With CCOC(=O)C1C(=O)C=C(c2ccccc2)CC1c1sc(N(C)Cc2ccccc2)nc1Cl (stereo not given) as the molecule, how does the growth read?
**A.** 71.1% (inactive)

**Q.** For CCOC(=O)c1cc(C(=O)OCC)c(C)nc1C, which growth is on record?
**A.** 90.8% (inactive)

**Q.** Which growth does the source give for O=C(CC(=O)c1ccccc1F)Nc1ccc([N+](=O)[O-])cc1 here?
**A.** 93.3% (inactive)

**Q.** Which growth does the source give for Cc1cc(Nc2c3ccccc3nc3ccccc23)ccc1NS(C)(=O)=O here?
**A.** 2.33% (active)

**Q.** With COC(=O)CSc1ccc(Cl)cc1 as the molecule, how does the growth read?
**A.** 88.8% (inactive)
